According to the supplement of paper PMC10849652:
Targets with a hit are over-represented here; the source holds about 7,900 in all. About 0.6% of all pairs of compound and target were hits. A number with no mark means an inactive call.

Assays:
Assay in all cases: log2 fold change, soluble protein after heating vs DMSO (PISA); higher = thermal stabilisation; K562 cells, 10 uM, 30 min; active = over 0.2 and 3.5 SD of the protein, either way, in both replicates (recomputed)
[1] = compound: CC1=C(C=C(C=C1)NC(=O)C2=CC(=CC=C2)C(C)(C)C#N)NC3=CC4=C(C=C3)N=CN(C4=O)C
Procedure, shortened: (§1)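 K562 cells at 2×10^6 cells/mL were treated with 10 μM compound for 30 min. Aliquots were heated for 3 min across 48°C-58°C, pooled, and extracted in PBS with 0.5% NP-40 at 4°C; soluble protein was the supernatant after 21,000xg for 90 min. Soluble protein was quantified by TMTpro 16plex LC-MS/MS with channel sums equalised, and reported as log2 fold change in thermal stability against DMSO controls, with values from duplicates.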

[2] = compound: CC1=C(C=C(C=C1)NC(=O)C2=CC(=CC=C2)N(C)C)NC(=O)C3=CC=C(C=C3)O
Procedure, shortened: as §1

[3] = compound: CC1=CC=C(C=C1)SC2=C3C=C(SC3=CN=C2)C(=O)N
Procedure, shortened: as §1

[4] = compound: CC1=NC(=CC=C1)C2=C(N=C(N2)C(C)(C)C)C3=CC4=NC=CN=C4C=C3
Procedure, shortened: as §1

Nexturastat A = compound: CCCCN(Cc1ccc(C(=O)NO)cc1)C(=O)Nc1ccccc1 [Nexturastat A]
Procedure, shortened: as §1

vemurafenib = compound: CCCS(=O)(=O)Nc1ccc(F)c(C(=O)c2c[nH]c3ncc(-c4ccc(Cl)cc4)cc23)c1F [vemurafenib]
Procedure, shortened: as §1

[5] = compound: CCCS(=O)(=O)Nc1ccc(F)c(C(=O)c2c[nH]c3ncc(Cl)cc23)c1F
Procedure, shortened: as §1

[6] = compound: CCCc1cc(C)[nH]c(=O)c1CNC(=O)c1cc(-c2ccnc(N3CCN(C)CC3)c2)cc2c1cnn2C(C)C
Procedure, shortened: as §1

givinostat = compound: CCN(CC)Cc1ccc2cc(COC(=O)Nc3ccc(C(=O)NO)cc3)ccc2c1 [givinostat]
Procedure, shortened: as §1

barasertib = compound: CCN(CCCOc1ccc2c(Nc3cc(CC(=O)Nc4cccc(F)c4)[nH]n3)ncnc2c1)CCOP(=O)(O)O [barasertib]
Procedure, shortened: as §1

[7] = compound: CC[C@@H]1C(=O)N(C)c2cnc(Nc3ccc(C(=O)NC4CCN(C)CC4)cc3OC)nc2N1C1CCCC1
Procedure, shortened: as §1

volasertib = compound: CC[C@@H]1C(=O)N(C)c2cnc(Nc3ccc(C(=O)N[C@H]4CC[C@H](N5CCN(CC6CC6)CC5)CC4)cc3OC)nc2N1C(C)C [volasertib]
Procedure, shortened: as §1

[8] = compound: CC[C@H](C)N1C=C(C2=C(C=C(C=C21)C3=CN=C(C=C3)N4CCNCC4)C(=O)NCC5=C(C=C(NC5=O)C)C)C
Procedure, shortened: as §1

epoxomicin = compound: CC[C@H](C)[C@@H](C(=O)N[C@@H]([C@@H](C)O)C(=O)N[C@@H](CC(C)C)C(=O)[C@]1(CO1)C)NC(=O)[C@H]([C@@H](C)CC)N(C)C(=O)C [epoxomicin]
Procedure, shortened: as §1

[9] = compound: CCn1c(C(=O)N(C2CC2)C2CC2)cc2c3c(ncn3C)c(Nc3cc(C)n(C)n3)nc21
Procedure, shortened: as §1

[10] = compound: CCn1cc(-c2ccnc3[nH]c(-c4cccc(CN(C)C)c4)cc23)c(-c2ccc(NC(=O)N(C)C)cc2)n1
Procedure, shortened: as §1

[11] = compound: CN(C)CC(=O)Nc1ccc2[nH]c(=O)c3ccccc3c2c1
Procedure, shortened: as §1

rosiglitazone = compound: CN(CCOC1=CC=C(C=C1)C[C@H]2C(=O)NC(=O)S2)C3=CC=CC=N3 (racemic) [rosiglitazone]
Procedure, shortened: as §1

[12] = compound: CN1C2=C(C3=C1C(=O)N(N=C3)CC4=CC(=CC=C4)N)SC(=C2)S(=O)C
Procedure, shortened: as §1

[13] = compound: CN1CCC(CNc2ccc3ncc(-c4cccc(OC(F)(F)F)c4)n3n2)CC1
Procedure, shortened: as §1

UniProt P62333, sequence (P62333 whole entry, looked up): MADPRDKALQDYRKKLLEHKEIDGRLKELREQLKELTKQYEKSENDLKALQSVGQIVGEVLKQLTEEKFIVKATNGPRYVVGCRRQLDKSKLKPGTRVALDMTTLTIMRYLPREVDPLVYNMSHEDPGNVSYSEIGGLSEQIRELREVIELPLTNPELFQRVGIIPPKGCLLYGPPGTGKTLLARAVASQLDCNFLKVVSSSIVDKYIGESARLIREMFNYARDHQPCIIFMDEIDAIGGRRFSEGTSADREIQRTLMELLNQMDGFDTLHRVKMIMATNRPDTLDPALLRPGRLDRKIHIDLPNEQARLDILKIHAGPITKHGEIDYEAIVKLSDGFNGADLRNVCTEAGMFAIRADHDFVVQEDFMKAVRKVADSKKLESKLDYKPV
UniProt P28070, sequence (P28070 whole entry, looked up): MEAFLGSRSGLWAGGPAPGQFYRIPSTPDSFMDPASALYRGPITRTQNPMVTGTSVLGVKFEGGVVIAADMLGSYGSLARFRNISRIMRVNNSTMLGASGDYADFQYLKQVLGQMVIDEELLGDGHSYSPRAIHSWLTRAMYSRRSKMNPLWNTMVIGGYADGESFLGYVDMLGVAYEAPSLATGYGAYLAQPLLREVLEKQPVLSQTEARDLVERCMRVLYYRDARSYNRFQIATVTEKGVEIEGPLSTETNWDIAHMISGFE
UniProt Q04759, sequence (Q04759 whole entry, looked up): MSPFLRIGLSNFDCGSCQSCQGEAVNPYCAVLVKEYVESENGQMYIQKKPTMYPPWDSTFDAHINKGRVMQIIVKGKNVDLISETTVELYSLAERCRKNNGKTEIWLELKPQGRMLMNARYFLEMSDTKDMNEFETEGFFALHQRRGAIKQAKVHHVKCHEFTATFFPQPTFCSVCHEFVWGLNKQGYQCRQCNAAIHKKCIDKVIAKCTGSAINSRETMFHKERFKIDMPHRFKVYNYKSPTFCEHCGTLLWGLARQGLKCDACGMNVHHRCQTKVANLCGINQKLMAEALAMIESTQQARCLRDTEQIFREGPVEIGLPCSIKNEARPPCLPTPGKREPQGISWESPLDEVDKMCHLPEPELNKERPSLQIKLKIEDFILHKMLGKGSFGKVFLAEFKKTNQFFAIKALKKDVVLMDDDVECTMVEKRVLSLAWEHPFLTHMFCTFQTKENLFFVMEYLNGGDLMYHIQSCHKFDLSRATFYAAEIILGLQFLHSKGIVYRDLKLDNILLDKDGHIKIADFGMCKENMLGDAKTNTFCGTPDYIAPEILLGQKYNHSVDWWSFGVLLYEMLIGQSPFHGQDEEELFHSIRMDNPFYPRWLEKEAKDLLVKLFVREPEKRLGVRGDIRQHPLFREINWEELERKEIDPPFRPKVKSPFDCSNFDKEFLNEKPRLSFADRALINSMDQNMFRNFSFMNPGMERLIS
UniProt Q9UMR5, sequence (Q9UMR5 whole entry, looked up): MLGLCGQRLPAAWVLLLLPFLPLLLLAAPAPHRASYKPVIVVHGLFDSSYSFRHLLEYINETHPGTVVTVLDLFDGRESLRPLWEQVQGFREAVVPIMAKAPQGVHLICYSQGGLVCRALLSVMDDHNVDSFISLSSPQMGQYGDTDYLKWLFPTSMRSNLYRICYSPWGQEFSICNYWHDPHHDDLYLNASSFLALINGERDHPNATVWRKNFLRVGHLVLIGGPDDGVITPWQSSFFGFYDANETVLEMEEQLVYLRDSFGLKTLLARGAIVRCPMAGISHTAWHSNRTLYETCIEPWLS
UniProt P15735, sequence (P15735 whole entry, looked up): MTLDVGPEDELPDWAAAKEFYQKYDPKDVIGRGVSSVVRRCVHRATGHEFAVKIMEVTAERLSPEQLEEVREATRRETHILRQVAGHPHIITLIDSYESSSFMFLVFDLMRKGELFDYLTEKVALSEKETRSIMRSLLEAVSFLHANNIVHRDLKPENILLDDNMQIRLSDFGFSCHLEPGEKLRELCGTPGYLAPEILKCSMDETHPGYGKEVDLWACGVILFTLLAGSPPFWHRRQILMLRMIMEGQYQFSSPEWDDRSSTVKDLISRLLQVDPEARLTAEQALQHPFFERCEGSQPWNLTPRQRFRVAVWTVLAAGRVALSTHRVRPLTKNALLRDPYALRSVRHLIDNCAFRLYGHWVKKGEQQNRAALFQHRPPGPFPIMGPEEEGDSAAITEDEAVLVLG
UniProt Q8WUK0, sequence (Q8WUK0 whole entry, looked up): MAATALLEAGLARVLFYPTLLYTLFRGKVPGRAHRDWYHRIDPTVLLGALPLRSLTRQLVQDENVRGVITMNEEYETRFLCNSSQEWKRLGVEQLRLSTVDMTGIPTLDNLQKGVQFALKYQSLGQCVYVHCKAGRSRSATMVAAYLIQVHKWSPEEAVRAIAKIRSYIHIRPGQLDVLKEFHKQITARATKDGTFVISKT
UniProt Q6WKZ4, sequence (Q6WKZ4 whole entry, looked up): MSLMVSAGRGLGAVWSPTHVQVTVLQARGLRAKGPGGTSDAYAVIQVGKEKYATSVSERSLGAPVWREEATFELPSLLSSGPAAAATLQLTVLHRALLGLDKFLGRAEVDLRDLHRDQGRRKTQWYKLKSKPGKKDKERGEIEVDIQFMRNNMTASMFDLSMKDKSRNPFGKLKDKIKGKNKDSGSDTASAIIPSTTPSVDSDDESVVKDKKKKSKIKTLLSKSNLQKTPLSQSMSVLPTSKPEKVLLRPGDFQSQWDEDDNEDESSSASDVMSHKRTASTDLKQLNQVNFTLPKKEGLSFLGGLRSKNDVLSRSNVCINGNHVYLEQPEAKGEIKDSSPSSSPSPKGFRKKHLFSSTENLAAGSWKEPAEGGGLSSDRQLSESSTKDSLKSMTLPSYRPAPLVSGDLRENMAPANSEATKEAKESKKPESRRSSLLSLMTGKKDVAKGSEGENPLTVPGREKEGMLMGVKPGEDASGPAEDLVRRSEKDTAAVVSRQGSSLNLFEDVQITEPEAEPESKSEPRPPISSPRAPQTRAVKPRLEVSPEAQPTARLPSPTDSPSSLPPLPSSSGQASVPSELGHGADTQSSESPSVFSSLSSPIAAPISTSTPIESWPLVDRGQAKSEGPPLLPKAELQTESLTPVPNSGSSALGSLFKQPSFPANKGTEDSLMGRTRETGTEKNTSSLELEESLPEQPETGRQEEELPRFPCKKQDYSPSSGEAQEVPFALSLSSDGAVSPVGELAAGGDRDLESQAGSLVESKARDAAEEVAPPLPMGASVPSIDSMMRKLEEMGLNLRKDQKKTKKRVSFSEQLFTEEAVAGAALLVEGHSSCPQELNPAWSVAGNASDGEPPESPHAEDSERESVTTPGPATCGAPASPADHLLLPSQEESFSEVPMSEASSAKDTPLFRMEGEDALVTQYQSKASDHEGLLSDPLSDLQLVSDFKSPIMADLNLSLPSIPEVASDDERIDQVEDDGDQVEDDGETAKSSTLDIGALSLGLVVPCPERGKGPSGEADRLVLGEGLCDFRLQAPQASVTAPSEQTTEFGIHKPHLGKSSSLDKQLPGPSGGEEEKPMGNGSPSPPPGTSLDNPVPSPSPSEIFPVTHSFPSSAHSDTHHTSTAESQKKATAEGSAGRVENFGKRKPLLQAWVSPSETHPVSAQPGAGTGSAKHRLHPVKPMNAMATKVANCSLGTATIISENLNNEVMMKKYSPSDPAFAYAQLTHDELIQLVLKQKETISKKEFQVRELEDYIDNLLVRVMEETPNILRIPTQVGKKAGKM
UniProt O00233, sequence (O00233 whole entry, looked up): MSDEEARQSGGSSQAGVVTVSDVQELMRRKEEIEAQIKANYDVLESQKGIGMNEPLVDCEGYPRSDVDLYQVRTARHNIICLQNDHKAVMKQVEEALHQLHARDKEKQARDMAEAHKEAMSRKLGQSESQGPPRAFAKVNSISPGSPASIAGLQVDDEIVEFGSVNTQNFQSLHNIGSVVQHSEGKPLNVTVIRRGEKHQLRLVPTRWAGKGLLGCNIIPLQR
UniProt Q5H8A4, sequence (Q5H8A4 whole entry, looked up): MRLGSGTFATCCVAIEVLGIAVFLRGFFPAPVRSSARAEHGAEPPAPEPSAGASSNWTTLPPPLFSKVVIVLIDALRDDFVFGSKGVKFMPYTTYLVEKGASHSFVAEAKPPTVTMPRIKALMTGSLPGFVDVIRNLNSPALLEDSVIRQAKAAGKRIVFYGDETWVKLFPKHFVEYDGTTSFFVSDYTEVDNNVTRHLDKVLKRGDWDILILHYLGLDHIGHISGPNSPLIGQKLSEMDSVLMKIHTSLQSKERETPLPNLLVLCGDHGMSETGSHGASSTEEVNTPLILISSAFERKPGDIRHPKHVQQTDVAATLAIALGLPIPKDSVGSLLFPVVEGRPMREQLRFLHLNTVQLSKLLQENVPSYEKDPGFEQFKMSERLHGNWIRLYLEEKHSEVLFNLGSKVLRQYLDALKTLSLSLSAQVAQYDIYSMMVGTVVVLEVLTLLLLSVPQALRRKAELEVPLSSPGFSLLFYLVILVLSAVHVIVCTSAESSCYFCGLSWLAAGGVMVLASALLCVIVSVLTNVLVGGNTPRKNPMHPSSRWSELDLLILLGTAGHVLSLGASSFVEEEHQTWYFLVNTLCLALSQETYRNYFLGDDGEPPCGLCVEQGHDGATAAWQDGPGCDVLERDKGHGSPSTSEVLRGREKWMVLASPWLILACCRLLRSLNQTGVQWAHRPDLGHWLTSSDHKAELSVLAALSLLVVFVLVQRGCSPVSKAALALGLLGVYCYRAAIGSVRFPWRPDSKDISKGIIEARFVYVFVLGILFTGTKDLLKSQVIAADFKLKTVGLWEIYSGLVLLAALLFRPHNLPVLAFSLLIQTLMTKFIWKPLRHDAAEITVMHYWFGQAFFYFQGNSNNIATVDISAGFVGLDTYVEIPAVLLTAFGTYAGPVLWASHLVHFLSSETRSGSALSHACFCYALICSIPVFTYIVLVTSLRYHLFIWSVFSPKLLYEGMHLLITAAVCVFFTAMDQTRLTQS

Row | Target | log2 fold change [1] | log2 fold change [2] | log2 fold change [3] | log2 fold change [4] | log2 fold change (Nexturastat A) | log2 fold change (vemurafenib) | log2 fold change [5] | log2 fold change [6] | log2 fold change (givinostat) | log2 fold change (barasertib) | log2 fold change [7] | log2 fold change (volasertib) | log2 fold change [8] | log2 fold change (epoxomicin) | log2 fold change [9] | log2 fold change [10] | log2 fold change [11] | log2 fold change (rosiglitazone) | log2 fold change [12] | log2 fold change [13]
1 | RAB11FIP1 (UniProt Q6WKZ4) | -0.009 | 0.001 | 0.015 | -0.018 | 0.034 | 0.006 | 0.063 | 0.009 | 0.015 | 0.014 | -0.07 | -0.105 | 0.023 | 0.122 | 0.015 | -0.063 | 0.021 | 0.018 | -0.017 | -0.373 (active)
2 | PLD3 (UniProt Q8IV08) | 0.002 | 0.012 | 0.034 | 0.018 | -0.081 | -0.007 | 0.019 | -0.028 | -0.072 | -0.013 | -0.369 (active) | -0.437 (active) | -0.038 | 0.041 | 0.052 | 0.035 | 0.014 | -0.007 | -0.027 | -0.488 (active)
3 | PTPMT1 (UniProt Q8WUK0) | 0.043 | -0.019 | 0.025 | 0.025 | -0.114 | -0.047 | 0.031 | -0.029 | -0.029 | 0.041 | -0.298 | -0.127 | 0.002 | 0.088 | 0.044 | -0.051 | 0.012 | -0.012 | -0.006 | -1.21 (active)
4 | PARG (UniProt Q86W56) | 0.126 | -0.064 | -0.008 | 0.025 | 0.018 | 0.087 | -0.006 | -0.003 | 0.107 | 0.07 | 0.036 | -0.025 | 0.059 | 0.004 | -0.126 | -0.016 | 0.09 | 0.059 | 0.005 | -0.126
5 | PPP1R12A (UniProt O14974) | -0.012 | -0.036 | 0.046 | 0.045 | 0.001 | 0.015 | 0.073 | -0.032 | 0.048 | 0.066 | -0.136 | -0.468 (active) | 0.066 | 0.067 | -0.028 | -0.229 | 0 | 0.059 | -0.016 | -0.536 (active)
6 | PSMD3 (UniProt O43242) | 0.023 | 0.022 | -0.052 | -0.024 | 0.065 | -0.06 | -0.032 | 0.034 | -0.028 | -0.066 | 0.039 | 0.133 | 0 | -0.337 (active) | 0.01 | 0.02 | -0.01 | -0.01 | 0.027 | 0.067
7 | PPT2 isoform 3 (UniProt Q9UMR5) | -0.064 | -0.002 | 0.025 | 0.078 | 0 | -0.001 | 0.052 | 0.002 | 0.041 | -0.017 | -0.57 (active) | -0.87 (active) | -0.006 | -0.021 | 0.005 | 0.206 | -0.068 | 0.048 | -0.051 | -0.682 (active)
8 | PHKG2 (UniProt P15735) | 0.012 | -0.007 | -0.083 | -0.031 | 0.002 | -0.003 | -0.004 | 0 | 0.01 | -0.079 | -0.155 | -0.195 | 0.054 | -0.004 | 0.01 | 0.043 | -0.002 | 0.018 | -0.027 | -0.156
9 | PSMD7 (UniProt P51665) | -0.011 | -0.005 | -0.047 | -0.038 | 0.145 | -0.073 | -0.029 | 0.045 | -0.03 | -0.05 | 0.027 | 0.205 | 0 | -0.236 | 0.01 | 0.027 | -0.019 | -0.047 | 0.083 | 0.06
10 | PSMD9 (UniProt O00233) | -0.012 | 0.018 | 0.021 | 0.012 | -0.068 | -0.014 | -0.021 | -0.016 | -0.004 | 0 | -0.011 | 0.086 | 0.004 | -0.04 | -0.009 | -0.137 | -0.01 | 0.002 | -0.034 | 0.127
11 | PRKCQ (UniProt Q04759) | 0.013 | -0.043 | 0.073 | -0.004 | -0.055 | 0.015 | 0.065 | -0.065 | 0.052 | 0.03 | -0.11 | -0.17 | 0.031 | 0.001 | -0.028 | -0.047 | 0.021 | 0.049 | -0.014 | -0.496 (active)
12 | PSMC6 (UniProt P62333) | 0 | 0.022 | -0.034 | -0.043 | 0.034 | -0.067 | -0.069 | 0.01 | -0.081 | -0.055 | 0.033 | 0.178 | -0.021 | -0.312 (active) | -0.012 | 0.029 | -0.03 | -0.038 | 0.009 | 0.018
13 | PIGG (UniProt Q5H8A4) | 0.016 | -0.003 | 0.004 | -0.007 | 0.018 | 0.359 | -0.019 | -0.045 | 0.001 | 0.001 | -0.062 | 0.022 | 0.037 | -0.017 | -0.049 | -0.022 | 0.009 | 0.015 | -0.04 | 0.093
14 | PDCD6IP (UniProt Q8WUM4) | 0.032 | -0.079 | 0.077 | 0.058 | 0.066 | 0.106 | 0.153 | 0.119 | 0.183 | 0.135 | -0.219 | -0.694 (active) | 0.166 | 0.082 | -0.097 | -0.06 | 0.116 | 0.097 | 0.043 | -0.256
15 | PLIN2 (UniProt Q99541) | 0.069 | 0.018 | 0.109 | 0.022 | 0.082 | 0.01 | 0.042 | -0.12 | -0.014 | 0.013 | -0.173 | -0.259 | -0.102 | 0.153 | -0.008 | -0.01 | 0.013 | -0.033 | 0 | -0.699 (active)
16 | PSMB4 (UniProt P28070) | -0.026 | 0.02 | -0.075 | -0.031 | 0.023 | -0.027 | -0.029 | 0.008 | -0.008 | -0.052 | 0.073 | 0.114 | -0.043 | -0.202 | 0.011 | 0.031 | -0.028 | -0.045 | 0.021 | 0.057
